Compounds without any hit were thinned out: in the full panel of roughly 79,000, 15% have a hit. Unmarked numbers belong to inactive results. No stated cut-off is given here; in the data, active means growth inhibition above about 70%; inactive means the rest.
Experiment: NCI Yeast Anticancer Drug Screen. Data for the rad50 strain (AID 155);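 further: 0% = growth of vehicle-only cultures of the same strain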
Details: S. cerevisiae rad50 strain growth inhibition, active compounds read high; at 50.0 µM unless noted
Summary of the method: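 Compounds were tested on a yeast strain with an engineered DNA damage repair alteration; the reported value is growth inhibition normalised to vehicle treatment.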

Compared with `Cc1cccc(NC(=O)C(=O)C(C(=O)c2ccc3ccccc3c2)C2OC(=O)c3ccccc32)c1C` (stereo not given), `O=C(OC1c2cccc3cccc(c23)C1O)c1ccccc1` (stereo not given) is higher in growth inhibition: -3.95% for the first, 8.2% for the second.

Going from `COc1ccc(C2OC3=C(Nc4cc(C)c(C)cc4N3)C2=O)cc1` (stereo not given) to `COc1ccc(OC)c(/C=N\NC(=O)N/N=C/c2cc(OC)ccc2OC)c1`, the growth inhibition falls from 11.2% to -9.4%.

Going from `COc1cc(O)c2c(=O)cc(-c3ccc(O)cc3O)oc2c1CC=C(C)C` to `COc1cc(CNc2ccccc2)ccc1O`, the growth inhibition falls from 43.5% to -15.2%.

Compared with `COc1cc(NC(C)=O)c2c(c1)SCC(=O)N2`, `COC(=O)C(Br)C(Br)c1cc(OC)c(OC)c(OC)c1` (stereo not given) is higher in growth inhibition: 3.2% for the first, 48.2% for the second.

Compared with `CN1N=CSC12C(=O)N(c1ccccc1)C(=O)N2c1ccccc1` (stereo not given), `N#CC1(C(=O)c2ccccc2)C=Cc2ccccc2N1C(=O)c1ccccc1` (stereo not given) is lower in growth inhibition: 0.4% for the first, -6.85% for the second.

First: CN(C)CCl
Second: CCOC(=O)C(F)C(=O)OCC
The growth inhibition of the first is lower: -1.4% for the first, 14.8% for the second.

Compared with `CCOC(=O)C1=C(O)C[C@]2(O)C3CC=C(C)[C@@H]4CCO[C@](OC)(C[C@H]2C1)[C@]34C(=O)OC` (stereo not given in full), `CCC(C)C(NC(=O)C1CSC(C)(C)N1C=O)C(=O)OC1CCCCC1` (stereo not given) is higher in growth inhibition: 1% for the first, 38.9% for the second.

Compared with `O=C(CCCC1CCCCC1)OC1CCCCC1`, `CC12CC(O)C3C(CCC4CC(O)CCC43C)C1CCC2C(=O)CO` (stereo not given) is higher in growth inhibition: 5.3% for the first, 13.6% for the second.

First: CCN(CC)CCNC(=O)c1ccc(I)cc1
Second: CCOC(Cn1ccc[n+]1CC(=O)c1ccccc1)OCC
The growth inhibition of the first is lower: -43.4% for the first, 0.9% for the second.

First: CCCCNC(=O)/C=C/C(=O)NCCCC
Second: CCOC(=O)CC(=O)CC(=O)OCC
The growth inhibition of the first is lower: 11.5% for the first, 36% for the second.

Going from `C[C@H]1CC[C@@H]2O[C@@]23C(=O)OC2OC(C)(C)[C@@H]([C@H]2O)[C@]13C` to `COC1OCC(N=[N+]=[N-])C(OS(C)(=O)=O)C1OS(C)(=O)=O` (stereo not given), the growth inhibition rises from -18.6% to -1.65%.

First: Cc1ccc(S(=O)(=O)N(C)c2ccc3c(c2)C(=O)c2ccccc2-3)cc1
Second: O=C(O)CS(=O)c1ccc2c3c(cccc13)C(=O)c1ccccc1-2 (stereo not given)
The growth inhibition of the first is higher: 20.6% for the first, 14.7% for the second.

Compared with `CNCCCn1c2ccccc2c2c3c(c(-c4ccsc4)cc21)C(=O)NC3=O`, `Cc1cccc2ccc(-c3cc4ccccc4s3)nc12` is lower in growth inhibition: -1.75% for the first, -5.95% for the second.

First: Nc1ncnc(N)c1NC(=O)c1cccnc1
Second: O=[N+]([O-])c1c[nH]c2ncnc(Cl)c12
The growth inhibition of the first is higher: 8.7% for the first, 4.25% for the second.

Going from `c1ccc2nn(C3CCCO3)nc2c1` (stereo not given) to `C[C@]12C=CC(=O)C=C1CC[C@@H]1[C@@H]2C(=O)C[C@@]2(C)[C@H]1CC[C@]2(O)C(=O)COC(=O)CSc1c2ccccc2nc2ccccc12`, the growth inhibition rises from 0.75% to 35.6%.

Compared with `OCc1ccccc1Sc1ccccc1CO`, `O=C(c1ccccc1)C1(c2ccccc2)OC1(C(=O)c1ccccc1)c1ccccc1` (stereo not given) is lower in growth inhibition: 15.8% for the first, 15.4% for the second.

Compared with `O=C(O)c1nc2cn1/C=C\C=NCC1=CN3C=CC=NC3(C(=O)O)N1C2` (stereo not given), `CN(C)c1nc(NC(=O)NC(=O)c2c(F)cccc2F)nc(N(C)C)n1` is higher in growth inhibition: -14.6% for the first, -2% for the second.

Compared with `O=P(O)(O)OP(=O)(O)O`, `O=C(O)CNC(=S)SCC(=O)O` is higher in growth inhibition: -15.3% for the first, -2.4% for the second.

Going from `O=C(O)CCN(CCCCN(CCC(=O)O)CCC(=O)O)CCC(=O)O` to `C=CCSc1cccc(C)c1`, the growth inhibition falls from 4.7% to -19.4%.

Compared with `Nc1c(F)cc(I)cc1F`, `CN=C1CC2c3cc(OC)c(OC)cc3CCN2C2=C1C(=O)CC(C)(C)C2` (stereo not given) is higher in growth inhibition: -3.95% for the first, 17.1% for the second.

Experiment: NCI Yeast Anticancer Drug Screen. Data for the mec2-1 strain (AID 157)
Details: S. cerevisiae mec2-1 strain, active compounds read high; at 50.0 µM unless noted
Summary of the method: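 Using mec2-1 yeast: add compound, measure growth, express inhibition versus vehicle-treated cultures.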

First: Cc1cccc(NC(=O)C(=O)C(C(=O)c2ccc3ccccc3c2)C2OC(=O)c3ccccc32)c1C (stereo not given)
Second: O=C(OC1c2cccc3cccc(c23)C1O)c1ccccc1 (stereo not given)
The growth inhibition of the first is higher: 4.75% for the first, -2.45% for the second.

Going from `COc1ccc(C2OC3=C(Nc4cc(C)c(C)cc4N3)C2=O)cc1` (stereo not given) to `COc1ccc(OC)c(/C=N\NC(=O)N/N=C/c2cc(OC)ccc2OC)c1`, the growth inhibition falls from -8.05% to -20.6%.

Going from `COc1cc(O)c2c(=O)cc(-c3ccc(O)cc3O)oc2c1CC=C(C)C` to `COc1cc(CNc2ccccc2)ccc1O`, the growth inhibition rises from 0.4% to 6.1%.

Going from `COc1cc(NC(C)=O)c2c(c1)SCC(=O)N2` to `COC(=O)C(Br)C(Br)c1cc(OC)c(OC)c(OC)c1` (stereo not given), the growth inhibition rises from -34.5% to 9.6%.

Going from `CN1N=CSC12C(=O)N(c1ccccc1)C(=O)N2c1ccccc1` (stereo not given) to `N#CC1(C(=O)c2ccccc2)C=Cc2ccccc2N1C(=O)c1ccccc1` (stereo not given), the growth inhibition rises from -1.55% to 16.4%.

Going from `CN(C)CCl` to `CCOC(=O)C(F)C(=O)OCC`, the growth inhibition rises from -28.2% to -2.95%.

Going from `CCOC(=O)C1=C(O)C[C@]2(O)C3CC=C(C)[C@@H]4CCO[C@](OC)(C[C@H]2C1)[C@]34C(=O)OC` (stereo not given in full) to `CCC(C)C(NC(=O)C1CSC(C)(C)N1C=O)C(=O)OC1CCCCC1` (stereo not given), the growth inhibition falls from 12.8% to -13.2%.

Going from `O=C(CCCC1CCCCC1)OC1CCCCC1` to `CC12CC(O)C3C(CCC4CC(O)CCC43C)C1CCC2C(=O)CO` (stereo not given), the growth inhibition rises from 8.4% to 14.2%.

First: CCN(CC)CCNC(=O)c1ccc(I)cc1
Second: CCOC(Cn1ccc[n+]1CC(=O)c1ccccc1)OCC
The growth inhibition of the first is lower: -14.8% for the first, -5.25% for the second.

First: CCCCNC(=O)/C=C/C(=O)NCCCC
Second: CCOC(=O)CC(=O)CC(=O)OCC
The growth inhibition of the first is lower: 1.95% for the first, 2.6% for the second.

Compared with `C[C@H]1CC[C@@H]2O[C@@]23C(=O)OC2OC(C)(C)[C@@H]([C@H]2O)[C@]13C`, `COC1OCC(N=[N+]=[N-])C(OS(C)(=O)=O)C1OS(C)(=O)=O` (stereo not given) is higher in growth inhibition: -4.85% for the first, -4.3% for the second.

First: Cc1ccc(S(=O)(=O)N(C)c2ccc3c(c2)C(=O)c2ccccc2-3)cc1
Second: O=C(O)CS(=O)c1ccc2c3c(cccc13)C(=O)c1ccccc1-2 (stereo not given)
The growth inhibition of the first is higher: 14.2% for the first, -12.5% for the second.

First: CNCCCn1c2ccccc2c2c3c(c(-c4ccsc4)cc21)C(=O)NC3=O
Second: Cc1cccc2ccc(-c3cc4ccccc4s3)nc12
The growth inhibition of the first is higher: -8.7% for the first, -15.1% for the second.

Going from `Nc1ncnc(N)c1NC(=O)c1cccnc1` to `O=[N+]([O-])c1c[nH]c2ncnc(Cl)c12`, the growth inhibition rises from -6% to 0.6%.

Compared with `c1ccc2nn(C3CCCO3)nc2c1` (stereo not given), `C[C@]12C=CC(=O)C=C1CC[C@@H]1[C@@H]2C(=O)C[C@@]2(C)[C@H]1CC[C@]2(O)C(=O)COC(=O)CSc1c2ccccc2nc2ccccc12` is higher in growth inhibition: -16.5% for the first, 5.8% for the second.

Compared with `OCc1ccccc1Sc1ccccc1CO`, `O=C(c1ccccc1)C1(c2ccccc2)OC1(C(=O)c1ccccc1)c1ccccc1` (stereo not given) is higher in growth inhibition: -8.6% for the first, -4.75% for the second.

First: O=C(O)c1nc2cn1/C=C\C=NCC1=CN3C=CC=NC3(C(=O)O)N1C2 (stereo not given)
Second: CN(C)c1nc(NC(=O)NC(=O)c2c(F)cccc2F)nc(N(C)C)n1
The growth inhibition of the first is lower: -2.95% for the first, 11.3% for the second.

First: O=P(O)(O)OP(=O)(O)O
Second: O=C(O)CNC(=S)SCC(=O)O
The growth inhibition of the first is lower: -15.1% for the first, -6.55% for the second.

Going from `O=C(O)CCN(CCCCN(CCC(=O)O)CCC(=O)O)CCC(=O)O` to `C=CCSc1cccc(C)c1`, the growth inhibition rises from 7.05% to 14.9%.

Compared with `Nc1c(F)cc(I)cc1F`, `CN=C1CC2c3cc(OC)c(OC)cc3CCN2C2=C1C(=O)CC(C)(C)C2` (stereo not given) is higher in growth inhibition: 2.15% for the first, 18.5% for the second.

From PubChem BioAssay (NCI)
